Screen size: about 39,000 compounds; about 3,300 (8.5%) were called active. Many of the other results were omitted from the sample, so actives are more common in it than they were.

The subject of the assay is HepG2. Put plainly: cytotoxicity call (relative viability < 0.9). The settings on record: 10 µM.
On to `CN1CCN(CC2CC2)C(=O)C12CCNCC2`, for which the cytotoxicity call was “inactive”.
Under `Cl.NCCc1ccccc1` stands “inactive”; under `CN1C[C@@H]2c3nc(N(C)C)ncc3CS(=O)(=O)[C@H]2C1`, “inactive”; under `O=C1C=C2C(=CCO[C@@H]2O)O1`, “inactive”.
With `CC12CCC3C(CCC4CC(O)CCC43C)C1CCC2=O` (stereo unspecified), the cytotoxicity call is “inactive”.
For `CN1C[C@H]2CN(Cc3nccn3C)C[C@H]2C1=O`, the cytotoxicity call is “inactive”.
In the case of `Cc1ccc2n[nH]c(CN)c2c1`, the cytotoxicity call is “inactive”.
Under `CCOCC(=O)N1CC[C@H]2CNC[C@H]21` stands “inactive”; under `N#Cc1cccnc1`, “inactive”; under `Oc1ccccc1-c1ccccc1O`, “inactive”.
The same measure for `CN(C)C(=O)C(CCN1CCC(O)(c2ccc(Cl)cc2)CC1)(c1ccccc1)c1ccccc1.Cl`: “active”.
On to `COc1ccc(OC(=O)N(C)C[C@H]2OCc3ccccc3-c3c(n(C)c4ccccc34)C(=O)N([C@H](C)CO)C[C@@H]2C)cc1`, for which the cytotoxicity call was “inactive”.
Under `COc1ccc(OC(=O)N(C)C[C@H]2OCc3ccccc3-c3c(n(C)c4ccccc34)C(=O)N([C@@H](C)CO)C[C@@H]2C)cc1` stands “inactive”; under `O=[As]O[As]=O` (stereo unspecified), “active”; under `O=C1CCCC2C3CC(CN12)C1CCCCN1C3.[O-][Cl+3]([O-])([O-])O` (stereo unspecified), “inactive”.
Under `COc1cc2c(cc1OC)C1CC(=O)C(CC(C)C)CN1CC2` (stereo unspecified) stands “active”; under `CN1CCO[C@H]2CN(c3ncccn3)C[C@@H]21`, “inactive”.
In the case of `O=C1NCc2cnnn2-c2ccccc21`, the cytotoxicity call is “inactive”.
Under `CCC1CN2CCC1CC2C(O)c1ccnc2ccc(OC)cc12` (stereo unspecified) stands “active”; under `Oc1ccc(N2CCNCC2)cc1`, “inactive”; under `N#Cc1c(Cl)c(Cl)c(Cl)c(C#N)c1Cl`, “active”.
The same measure for `CC(=O)Nc1ccc(CCN)cc1`: “inactive”; for `NCCc1[nH]nc2c1CCCC2`: “inactive”.
The same measure for `COc1ccc(OC(=O)N(C)C[C@@H]2OCc3ccccc3-c3c(n(C)c4ccccc34)C(=O)N([C@@H](C)CO)C[C@@H]2C)cc1`: “inactive”.
On to `CC(=O)Nc1ccc(Cl)cc1C`, for which the cytotoxicity call was “inactive”.
Under `Cc1cccc(N2CCNCC2)n1` stands “inactive”; under `N=C(N)N/N=C/c1ccc2c(c1)OCO2`, “inactive”.
The same measure for `CC[C@@H](C(=O)[C@@H](C)[C@@H](O)[C@H](C)[C@@H]1O[C@@H]([C@@H](CC)C(=O)O)CC[C@@H]1C)[C@H]1O[C@]2(C=C[C@@H](O)[C@]3(CC[C@@](C)([C@H]4CC[C@](O)(CC)[C@H](C)O4)O3)O2)[C@H](C)C[C@@H]1C`: “inactive”.
For `CN1C[C@@H]2CNC[C@@H]2C1=O`, the cytotoxicity call was “inactive”.
The same measure for `O=C(CN1CCOCC1)c1ccc(O)cc1O`: “inactive”; for `NCCc1ccc(C(=O)c2ccccc2)cc1`: “inactive”.
Under `OCC(CO)N1CCC2(CCNCC2)CC1` stands “inactive”; under `C[C@H]1O[C@H](n2cnc3c(N)ncnc32)C[C@H]1O`, “inactive”; under `CCC(=O)CCCCC[C@@H]1NC(=O)[C@H]2CCCCN2C(=O)[C@H]([C@@H](C)CC)NC(=O)[C@H](Cc2cn(OC)c3ccccc23)NC1=O`, “active”.
Take `Cc1nc2c(=O)n(C)c(=O)nc-2n(C)n1`: the cytotoxicity call is “active”.
Under `C[C@H]1O[C@H](C[N+](C)(C)C)C[C@@H]1O` stands “inactive”.
On to `CNC[C@@H](O)c1ccc(O)c(OC)c1`, for which the cytotoxicity call is “inactive”.
With `C[C@H](CO)N1C[C@H](C)[C@H](CN(C)C(=O)Oc2ccccc2)OCc2ccccc2-c2c(n(C)c3ccccc23)C1=O`, the cytotoxicity call was “inactive”.
As for `CC(=C1C(=O)NC(=O)NC1=O)c1ccc(N)cc1`, the cytotoxicity call is “inactive”.
The same measure for `C=CCOC(=O)[C@@H]1[C@H](C(=O)OC)N(C)[C@@H](c2ccccc2)[C@]12C(=O)Nc1ccc(I)cc12`: “inactive”; for `CCC1(C2OC(C3OC(O)(CO)C(C)CC3C)CC2C)CCC(C2(C)CCC3(CC(O)C(C)C(C(C)C(OC)C(C)C(=O)[O-])O3)O2)O1.[Na+]` (stereo unspecified): “active”.
Under `O=C(C1CCCC1)N1C[C@@H]2CCNC[C@@H]21` stands “inactive”; under `O=C(O)CF.[NaH]`, “inactive”; under `Cn1ncnc2c(=O)n(C)c(=O)nc1-2`, “active”.
Take `Cc1nnc([C@H]2CCCNC2)o1`: the cytotoxicity call was “inactive”.
As to `C[C@H]1CN([C@@H](C)CO)C(=O)c2c(c3ccccc3n2C)-c2ccccc2CO[C@H]1CN(C)C(=O)Oc1ccccc1`, the cytotoxicity call was “inactive”.
Turning to `CCC1(c2ccccc2)C(=O)NC(=O)NC1=O`, the cytotoxicity call was “inactive”.
The same measure for `CS(=O)(=O)C1C[C@H]2CC[C@@H](C1)N2` (stereo partly specified): “inactive”; for `Cc1cc(C)nc(NC2=NCCN2)n1`: “inactive”.
The same measure for `[N-]=[N+]=Nc1ccccc1C[C@]1(C(N)=O)N=C(c2ccc(OCCCO)cc2)O[C@H]1c1ccccc1N=[N+]=[N-]`: “inactive”; for `CC(=O)OC1CC(OC(C)=O)C2(C)C(CC(OC(C)=O)C3(C)C2CCC2(C)C(c4ccoc4)C(=O)C4OC423)C1(C)C` (stereo unspecified): “inactive”; for `C[C@@]1(O)[C@H](O)[C@@H](CO)O[C@H]1n1ccc2c(N)ncnc21`: “inactive”.
The same measure for `c1nc(N2CCN3CCC[C@H]3C2)c2[nH]cnc2n1`: “inactive”.
In the case of `CCn1nnnc1N`, the cytotoxicity call was “inactive”.
Take `C[C@@H](N)Cc1ccco1`: the cytotoxicity call was “inactive”.
The same measure for `CCC1(O)C(=O)OCc2c1cc1n(c2=O)Cc2cc3ccccc3nc2-1` (stereo unspecified): “active”; for `COC(=O)[C@H]1[C@H]2CO[C@@H]1CN2`: “inactive”; for `CC(C)NC(=O)C1=NO[C@]2(CCNC2)C1`: “inactive”.
Consider `CC(C)N(CCC(C(N)=O)(c1ccccc1)c1ccccn1)C(C)C.O=P(O)(O)O` (stereo unspecified), for which the cytotoxicity call is “inactive”.
Under `CCC1CN2CCc3cc(OC)c(OC)cc3C2CC1CC1NCCc2cc(OC)c(OC)cc21.Cl.Cl` (stereo unspecified) stands “active”; under `CCC1(O)CC(O)c2c(cc3c(c2O)C(=O)c2c(O)ccc(O)c2C3=O)C1C(=O)OC` (stereo unspecified), “inactive”.
In the case of `CNC(=O)[C@H]1C[C@H]2CN(CC3CC3)C[C@H]1O2`, the cytotoxicity call was “inactive”.
Regarding `O=C1NCN(c2ccccc2)C12CCNCC2`, the cytotoxicity call was “inactive”.
Under `COc1cccc(C=O)c1OC` stands “inactive”; under `COc1ccc([C@H]2CC(=O)N3CCNC[C@@H]23)cc1`, “inactive”; under `CN1C2CCC1CC(OC(=O)C(CO)c1ccccc1)C2.O=S(=O)(O)O` (stereo unspecified), “inactive”.

The values are drawn from the antibiotic and cytotoxicity screens of Wong et al. (2023).
